Records with an inconclusive call do not appear. A call without a number means that no potency is given here. The source made the active and inactive calls. Calls follow the shape of the dose curve; as a rule, active = well fitted inhibition curve with a large enough effect; inconclusive = small, poorly fitted or top-dose-only effect; inactive = flat fitted curve, though single readings scatter.
system: Zika virus NS2B-NS3 protease; experiment: Primary screen GU AMC qHTS for Zika virus inhibitors (AID 1347154); settings: Zika NS2B-NS3 unlinked protease, AMC fluorogenic substrate; series mostly up to 54.1 µM; also: nearly all actives have a fitted effect of over 70% in size
Procedure, shortened: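 Unlinked Zika NS2B hydrophilic domain/NS3 protease domain noncovalent complex (25 nM final) in 10 mM Tris-HCl pH 8.0, 0.01% Tween 20, with AMC peptide substrate. Fluorescence (ex 340, em 450 nm) change over 15 min, room temperature; percent inhibition fitted to 4-parameter Hill equation.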

Structure (SMILES)	Potency
O=C(Cc1ccc(-c2ccc(OCCN3CCOCC3)cc2)cn1)NCc1ccccc1	inactive
Cc1cccc(C=NNc2cc(N3CCOCC3)nc(OCCc3ccccn3)n2)c1	inactive
CCCCCCCCCC(=O)N[C@@H](Cc1c[nH]c2ccccc12)C(=O)N[C@H](CC(N)=O)C(=O)N[C@@H](CC(=O)O)C(=O)N[C@@H]1C(=O)NCC(=O)N[C@@H](CCCN)C(=O)N[C@@H](CC(=O)O)C(=O)N[C@H](C)C(=O)N[C@@H](CC(=O)O)C(=O)NCC(=O)N[C@H](CO)C(=O)N[C@@H]([C@@H](C)CC(=O)O)C(=O)N[C@@H](CC(=O)c2ccccc2N)C(=O)O[C@@H]1C	inactive
Nc1ncnc2c1c(-c1cccc(OCc3ccccc3)c1)cn2C1CC(CN2CCCC2)C1 (centres undefined)	inactive
Cc1c(NC(=O)OC[C@@H]2COCCN2)cn2ncnc(Nc3ccc4c(cnn4Cc4cccc(F)c4)c3)c12	inactive
Cc1ccc(CN2CCNCC2)cc1NC(=O)CNc1ccc(F)c(F)c1	inactive
Cc1cnc(-c2cnc(NCCNc3ccc(C#N)cn3)nc2-c2ccc(Cl)cc2Cl)[nH]1	inactive
O=C(c1ccc(Nc2nccc(-c3cc4ccccc4s3)n2)cc1)N1CCC(N2CCCC2)CC1	inactive
C1Cc2[nH]nc(-c3nn[nH]n3)c2C1	inactive
CN(C)CC=CC(=O)Nc1cc2c(Nc3ccc(F)c(Cl)c3)ncnc2cc1O[C@H]1CCOC1	inactive
Nc1ccc(S(=O)(=O)Nc2ncccn2)cc1	inactive
COc1cc2c(Oc3ccc4[nH]c(C)cc4c3F)ncnc2cc1OCCCN1CCCC1	inactive
Cc1cc(Nc2cc(N3CCN(C)CC3)nc(C=Cc3ccccc3)n2)n[nH]1	inactive
C1=CCOCc2cc(ccc2OCCN2CCCC2)Nc2nccc(n2)-c2cccc(c2)OCC1	inactive
CCCCOc1c(C(=O)c2c(F)cc(C)cc2F)cnc2n[nH]cc12	inactive
CCCn1c(=O)c2[nH]c(-c3cnn(Cc4cccc(C(F)(F)F)c4)c3)nc2n(CC)c1=O	inactive
NC1(Cc2ccc(Cl)cc2)CCN(c2ncnc3[nH]ccc23)CC1	inactive

Structure (SMILES)	Potency
CC1(O)CC(c2nc(-c3ccc4ccc(-c5ccccc5)nc4c3)c3c(N)nccn23)C1 (centres undefined)	inactive
N#CCNC(=O)c1ccc(-c2ccnc(Nc3ccc(N4CCOCC4)cc3)n2)cc1	inactive
CC(C)c1noc(N2CCC(COc3ccc(-c4ccc(S(C)(=O)=O)cc4)nc3)CC2)n1	inactive
CN1c2cc(O)c(N=NC(N)=O)cc2CC1S(=O)(=O)O (centres undefined)	inactive
COc1cc2ncn(-c3cc(OCc4ccccc4C(F)(F)F)c(C(N)=O)s3)c2cc1OC	inactive
CCN(CC)CCNC(=O)c1ccc2nc(-c3ccccc3)c(-c3ccc(CN4CCC(n5c(=O)[nH]c6ccccc65)CC4)cc3)nc2c1	inactive
CN(C1CCc2c(c3ccccc3n2CC(=O)O)C1)S(=O)(=O)c1ccc(F)cc1 (centres undefined)	inactive
C[C@@H]1COC(Nc2ccc3ncnc(Nc4ccc(OCc5nccs5)c(Cl)c4)c3c2)=N1	inactive
CC(O)C1C(=O)N2C(C(=O)O)=C(SC3CNC(C(=O)N(C)C)C3)C(C)C12 (centres undefined)	inactive
Nc1ccccc1NC(=O)c1ccc(CNc2nccc(-c3cccnc3)n2)cc1	inactive
COc1cc2ncnc(Nc3ccc(F)c(Cl)c3)c2cc1NC(=O)C=CCN1CCCCC1	inactive
Nc1ccc(C(=O)c2cc3c(ccc4ccccc43)[nH]2)cc1	inactive
C[C@@H]1CN(CC(=O)Nc2ccc3c(c2)Cc2cccc(-c4cc(=O)cc(N5CCOCC5)o4)c2S3)C[C@H](C)O1	inactive
O=C(O)CCCc1c[nH]c2ccccc12	inactive
CC(C)(O)CCc1ccc(OCc2cc(-c3cccc(OC(F)F)c3)c3ncccc3c2)cc1	inactive
CCc1cc2c(cc1N1CCC(N3CCOCC3)CC1)C(C)(C)c1[nH]c3cc(C#N)ccc3c1C2=O	inactive
COc1cc2c(Nc3ccc(NC(=O)c4ccccc4)cc3)ncnc2cc1OCCCN1CCOCC1	inactive
